PubChem BioAssay (Tox21)
Records with an inconclusive call do not appear. A call without a number means that no potency is given here. Activity calls are given as the source filed them. Unless noted, the call rests on the fitted dose curve.

Experiments:
[1] = qHTS assay to identify small molecule antagonists of the sonic hedgehog signaling (Shh) pathway (AID 1259369); further: nearly all actives have a fitted effect of over 45% in size; further: potency means the concentration at half of the fitted maximal effect
Summary of the method: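 3T3Gli1-Luc, conditioned-medium-stimulated, 24hr cpd, 37C/5% CO2; Gli1-driven firefly Luc luminescence after 30min RT with luciferase reagent. Cells plated 4hr before cpd.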

[2] = qHTS assay to identify small molecule agonists of the androgen receptor (AR) signaling pathway in the presence of an antagonist - cell viability counter screen (AID 1259379; active means well fitted curve in the direction sought with a large enough effect in the repeat runs; an effect the other way counts as inactive or inconclusive; further: nearly all actives have a fitted effect of over 25% in size; further: potency means the concentration at half of the fitted maximal effect)
Summary of the method: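 Cells: MDA-kb2 (MMTV-luc, AR and GR elements), 3,000/well, 5 hr settle. Added: nilutamide 3.0uM final, then compounds (15 conc.). Incubation: 16 hr, 37C, no CO2. Read-out: CellTiter-Fluor, 1 hr, fluorescence.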

[3] = qHTS assay to identify small molecule agonists or antagonists of the thyroid stimulating hormone receptor (TSHR) signaling pathway - wild type cell line counter screen (AID 1259384)
Summary of the method: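 Wild-type HEK293 cells were plated 18 h at 37 C/5% CO2, pin-dosed with compound plus Ro20-1724 medium, held 30 min at room temperature, then given cAMP-d2 and anti-cAMP-cryptate; fluorescence was read after 1 h. Fifteen concentrations, triplicate.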

[4] = qHTS assay to identify small molecule agonists of the estrogen receptor alpha (ER-alpha) signaling pathway in the presence of an antagonist - cell viability counter screen (AID 1259386; active means well fitted curve in the direction sought with a large enough effect in the repeat runs; an effect the other way counts as inactive or inconclusive;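 further: cells exposed to compounds for 22 h at 37 °C before the viability read; nearly all actives have a fitted effect of over 30% in size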; further: potency means the concentration at half of the fitted maximal effect)
Summary of the method: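 VM7Luc4E2, stripped-serum pre-culture 5 d; 24hr plating; +ICI-182,780 10.0nM final; cpds 15 conc, 22hr, 37C/5% CO2; CellTiter-Fluor added at 21hr, fluorescence 1hr later.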

[5] = qHTS assay to identify small molecule antagonists of the TGF-beta/Smad signaling pathway - cell viability counter screen (AID 1346824; active means well fitted curve in the direction sought with a large enough effect in the repeat runs; an effect the other way counts as inactive or inconclusive; further: nearly all actives have a fitted effect of over 50% in size)
Summary of the method: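 SBE-bla HEK 293T cells were plated overnight at 37 C, then given compounds in DMSO plus TGF-beta1 (added as 0.25 ng/mL solution) for 5 hr. After the bla read, CellTiter-Glo was added to the same wells and luminescence read after 30 min at room temperature.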

[6] = qHTS assay to identify small molecule agonists of the TGF-beta/Smad signaling pathway - cell viability counter screen (AID 1346829; active means well fitted curve in the direction sought with a large enough effect in the repeat runs; an effect the other way counts as inactive or inconclusive; further: nearly all actives have a fitted effect of over 45% in size; further: potency means the concentration at half of the fitted maximal effect)
Summary of the method: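 CellTiter-Glo luminescence readout; SBE-bla HEK 293T cells, overnight plating, compound 5 hr at 37 C/5% CO2, then bla substrate 2 hr RT, then CellTiter-Glo 30 min RT.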

[7] = biological target: Thyrotropin-releasing hormone receptor (Homo sapiens) (UniProt P34981); test: qHTS assay to identify small molecule antagonists of the thyrotropin-releasing hormone receptor (TRHR) signaling pathway (AID 1346877; active means well fitted inhibition curve with a large enough effect in the repeat runs, not every such curve was filed as active; further: series mostly up to about 51 µM)
Summary of the method: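 Intracellular calcium fluorescence, read kinetically every second over 3 min, reports TRH-evoked signalling in HEK293 cells carrying TRHR. Test compounds were added 5 min ahead of a 1 nM TRH challenge.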

[8] = biological target: Thyrotropin-releasing hormone receptor (Homo sapiens) (UniProt P34981); test: qHTS assay to identify small molecule agonists of the thyrotropin-releasing hormone receptor (TRHR) signaling pathway (AID 1346891);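 further: HEK293 cells expressing TRHR with calcium dye readout; series mostly up to about 58 µM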
Summary of the method: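 Compounds were tested as agonists at 15 concentrations, in triplicate, on TRHR-Hek293 cells; calcium-sensitive dye fluorescence was recorded for 3 min following addition.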

[9] = qHTS assay to identify small molecule agonists of the estrogen receptor beta (ER-beta) signaling pathway - cell viability counter screen (AID 1259380; active means well fitted curve in the direction sought with a large enough effect in the repeat runs; an effect the other way counts as inactive or inconclusive; further: nearly all actives have a fitted effect of over 30% in size)
Summary of the method: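 HEK293T ER-beta-UAS-bla; 2% CS-FBS; 6 hr pre-plate, 16 hr cpd at 37C/5% CO2; LiveBLAzer read first, then CellTiter-Glo 30 min RT, luminescence.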

[10] = qHTS assay to identify small molecule antagonists of the estrogen receptor beta (ER-beta) signaling pathway - cell viability counter screen (AID 1259382; active means well fitted curve in the direction sought with a large enough effect in the repeat runs; an effect the other way counts as inactive or inconclusive; further: nearly all actives have a fitted effect of over 55% in size; further: potency means the concentration at half of the fitted maximal effect)
Summary of the method: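 Cells: ER-beta-UAS-bla HEK293T, 2,000/well, 2% CS-FBS, 6 hr settle. Cpd + E2 (1nM final), 16 hr, 37C/5% CO2. Bla FRET substrate 2 hr RT, then CellTiter-Glo 30 min RT, luminescence.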

[11] = biological target: Estrogen receptor (Homo sapiens) (UniProt P03372); test: qHTS assay to identify small molecule agonists of the estrogen receptor alpha (ER-alpha) signaling pathway in the presence of an antagonist (AID 1259383); further: top concentration of the series differs between compounds; nearly all actives have a fitted effect of over 15% in size
Summary of the method: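 VM7Luc4E2, endog. ER-alpha + 4×ERE-luc; charcoal-stripped FBS, phenol red-free, 5 d; 24hr plating; +10.0nM ICI-182,780 (final); cpds 15 conc, 22hr, 37C/5% CO2; ONE-Glo luminescence.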

[12] = biological target: Thyrotropin receptor (Homo sapiens) (UniProt P16473); test: qHTS assay to identify small molecule antagonists of the thyroid stimulating hormone receptor (TSHR) signaling pathway (AID 1259385); further: nearly all actives have a fitted effect of over 20% in size; further: potency means the concentration at half of the fitted maximal effect
Summary of the method: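 TSHR-HEK293 cells were plated and held 18 h at 37C/5% CO2, then given compound plus Ro20-1724 and stimulated with TSH at 1.5 ng/mL final. After 30 min at room temperature, cAMP was detected with cAMP-d2/anti-cAMP-cryptate (1 h) by fluorescence.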

[13] = qHTS assay to identify small molecule antagonists of the progesterone receptor (PR) signaling pathway - cell viability counter screen (AID 1346798; active means well fitted curve in the direction sought with a large enough effect in the repeat runs; an effect the other way counts as inactive or inconclusive; further: nearly all actives have a fitted effect of over 50% in size; further: potency means the concentration at half of the fitted maximal effect)
Summary of the method: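 CellTiter-Glo luminescence; PR-UAS-bla HEK293T, 3,000 cells/well; compound + R5020, 16 hr, 37C/5% CO2; 30 min RT before read.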

[14] = qHTS assay to identify small molecule agonists of the progesterone receptor (PR) signaling pathway - cell viability counter screen (AID 1346799); further: nearly all actives have a fitted effect of over 45% in size; further: potency means the concentration at half of the fitted maximal effect
Summary of the method: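 In parallel with the beta-lactamase readout, cytotoxicity toward PR-UAS-bla HEK293T cells was measured by CellTiter-Glo luminescence following 16 hr compound incubation in 2% charcoal-stripped FBS medium.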

[15] = biological target: Progesterone receptor (Homo sapiens) (UniProt P06401); test: qHTS assay to identify small molecule antagonists of the progesterone receptor (PR) signaling pathway (AID 1346795; active means well fitted inhibition curve with a large enough effect in the signal ratio in the repeat runs, not every such curve was filed as active; the % refers to the signal ratio)
Summary of the method: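 Fluorescence intensity measured 2 hr after adding beta-lactamase FRET substrate to PR-UAS-bla HEK293T cells that had been co-treated 16 hr with compound and 1 nM R5020 (final concentration) in 2% charcoal-stripped FBS.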

[16] = qHTS assay to identify small molecule agonists of the TGF-beta/Smad signaling pathway (AID 1346859; active means well fitted activation curve with a large enough effect in the signal ratio in the repeat runs, not every such curve was filed as active; the % refers to the signal ratio; further: series mostly up to about 77 µM)
Summary of the method: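 After overnight seeding, SBE-bla HEK 293T cells are dosed with compounds in DMSO and kept 5 hr at 37 C, 5% CO2. LiveBLAzer-type FRET substrate is then applied for 2 hr at room temperature.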

Chain of Thyrotropin receptor (Homo sapiens) (P16473 whole entry, looked up): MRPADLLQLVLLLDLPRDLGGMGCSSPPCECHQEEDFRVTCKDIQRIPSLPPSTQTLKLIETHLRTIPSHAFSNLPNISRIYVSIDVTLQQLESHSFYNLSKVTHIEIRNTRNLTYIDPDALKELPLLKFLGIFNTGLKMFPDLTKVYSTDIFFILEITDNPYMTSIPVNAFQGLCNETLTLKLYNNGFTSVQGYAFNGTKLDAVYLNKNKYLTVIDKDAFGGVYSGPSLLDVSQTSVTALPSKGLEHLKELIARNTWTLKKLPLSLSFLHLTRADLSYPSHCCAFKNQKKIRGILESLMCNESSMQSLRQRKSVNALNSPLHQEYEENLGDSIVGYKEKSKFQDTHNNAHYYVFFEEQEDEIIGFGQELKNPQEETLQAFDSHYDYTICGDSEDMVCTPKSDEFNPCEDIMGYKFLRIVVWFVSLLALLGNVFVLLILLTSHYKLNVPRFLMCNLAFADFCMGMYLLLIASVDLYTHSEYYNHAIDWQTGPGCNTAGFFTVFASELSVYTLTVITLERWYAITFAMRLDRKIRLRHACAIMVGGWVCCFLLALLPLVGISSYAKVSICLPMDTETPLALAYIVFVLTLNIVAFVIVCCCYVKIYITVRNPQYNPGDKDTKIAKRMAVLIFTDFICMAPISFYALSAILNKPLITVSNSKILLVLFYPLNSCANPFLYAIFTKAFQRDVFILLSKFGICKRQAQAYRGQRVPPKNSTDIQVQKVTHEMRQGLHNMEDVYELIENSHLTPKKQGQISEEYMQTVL
Chain of Thyrotropin-releasing hormone receptor (Homo sapiens) (P34981 whole entry, looked up): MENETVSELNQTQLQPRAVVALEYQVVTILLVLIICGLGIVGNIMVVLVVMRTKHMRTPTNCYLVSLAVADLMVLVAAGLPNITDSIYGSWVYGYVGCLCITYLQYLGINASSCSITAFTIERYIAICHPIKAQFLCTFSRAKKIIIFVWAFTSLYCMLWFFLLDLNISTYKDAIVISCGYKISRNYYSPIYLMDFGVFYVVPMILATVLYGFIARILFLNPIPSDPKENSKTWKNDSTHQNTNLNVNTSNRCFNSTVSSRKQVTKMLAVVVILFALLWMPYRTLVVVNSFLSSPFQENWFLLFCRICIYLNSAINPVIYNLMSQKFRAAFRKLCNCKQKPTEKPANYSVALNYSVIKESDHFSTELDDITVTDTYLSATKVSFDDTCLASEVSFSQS
Chain of Estrogen receptor (Homo sapiens) (P03372 whole entry, looked up): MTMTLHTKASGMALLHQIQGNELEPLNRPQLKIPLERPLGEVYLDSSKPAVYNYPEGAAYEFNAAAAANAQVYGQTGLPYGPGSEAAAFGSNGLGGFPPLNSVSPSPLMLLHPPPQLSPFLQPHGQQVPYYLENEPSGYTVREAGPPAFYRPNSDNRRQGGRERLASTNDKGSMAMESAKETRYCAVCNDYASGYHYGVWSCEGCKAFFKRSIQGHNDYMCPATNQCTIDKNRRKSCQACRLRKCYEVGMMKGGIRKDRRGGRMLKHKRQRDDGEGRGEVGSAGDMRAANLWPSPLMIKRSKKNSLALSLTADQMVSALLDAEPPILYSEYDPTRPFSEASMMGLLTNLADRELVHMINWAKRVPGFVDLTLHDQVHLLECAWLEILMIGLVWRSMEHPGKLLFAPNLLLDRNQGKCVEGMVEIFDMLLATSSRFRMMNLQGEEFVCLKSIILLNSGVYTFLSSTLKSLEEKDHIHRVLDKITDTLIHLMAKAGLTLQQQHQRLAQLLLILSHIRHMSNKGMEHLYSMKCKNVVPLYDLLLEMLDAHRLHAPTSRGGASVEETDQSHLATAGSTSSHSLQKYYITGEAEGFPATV
Chain of Progesterone receptor (Homo sapiens) (P06401 whole entry, looked up): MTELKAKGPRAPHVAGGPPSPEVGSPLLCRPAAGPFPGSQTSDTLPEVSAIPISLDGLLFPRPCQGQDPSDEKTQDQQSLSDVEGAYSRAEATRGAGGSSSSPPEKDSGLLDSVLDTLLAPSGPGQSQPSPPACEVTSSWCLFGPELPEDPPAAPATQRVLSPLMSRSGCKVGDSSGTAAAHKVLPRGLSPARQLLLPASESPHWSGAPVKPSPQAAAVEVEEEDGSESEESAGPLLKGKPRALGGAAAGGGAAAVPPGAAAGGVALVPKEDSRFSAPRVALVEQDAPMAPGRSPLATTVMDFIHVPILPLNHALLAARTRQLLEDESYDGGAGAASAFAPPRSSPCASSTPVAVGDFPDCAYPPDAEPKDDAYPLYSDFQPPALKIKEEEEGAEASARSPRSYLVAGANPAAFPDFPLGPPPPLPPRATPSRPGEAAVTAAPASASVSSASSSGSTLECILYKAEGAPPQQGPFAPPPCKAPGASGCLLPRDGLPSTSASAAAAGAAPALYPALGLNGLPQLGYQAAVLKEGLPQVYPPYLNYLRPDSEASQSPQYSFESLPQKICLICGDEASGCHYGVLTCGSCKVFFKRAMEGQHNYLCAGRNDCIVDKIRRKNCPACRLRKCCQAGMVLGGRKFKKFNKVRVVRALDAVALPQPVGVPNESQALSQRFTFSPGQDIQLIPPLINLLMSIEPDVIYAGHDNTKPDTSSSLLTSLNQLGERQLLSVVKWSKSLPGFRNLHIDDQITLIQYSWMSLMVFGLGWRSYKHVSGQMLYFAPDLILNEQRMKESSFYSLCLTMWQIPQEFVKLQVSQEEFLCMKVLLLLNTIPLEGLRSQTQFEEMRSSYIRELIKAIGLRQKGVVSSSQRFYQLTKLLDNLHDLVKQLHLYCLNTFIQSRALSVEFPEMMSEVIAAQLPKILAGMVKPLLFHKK

Compound | Potency [1] | Potency [2] | outcome [3] | Potency [4] | Potency [5] | Potency [6] | Potency [7] | Potency [8] | Potency [9] | Potency [10] | Potency [11] | Potency [12] | Potency [13] | Potency [14] | Potency [15] | Potency [16]
[Cl][Au]([Cl])[Cl] | 0.172 µM (active) | 54.5 µM (active) | inactive | 43.3 µM (active) | inactive | 54.9 µM (active) | inactive | inactive | – | – | – | – | – | – | – | –
CC[C@@]1(O)C(=O)OCc2c1cc1n(c2=O)Cc2cc3c(CN(C)C)c(O)ccc3nc2-1 | 1.33 µM (active) | – | inactive | – | inactive | inactive | – | – | inactive | inactive | inactive | inactive | – | – | – | –
CCCCCCCC/C=C\CCCCCCCCOCCO | 14.1 µM (active) | 28.2 µM (active) | inactive | 35.5 µM (active) | – | 63.7 µM (active) | – | inactive | – | 28.2 µM (active) | inactive | 89.1 µM (active) | 31.6 µM (active) | 25.1 µM (active) | – | –
CCCC/C=C/CCCCO | inactive | inactive | inactive | inactive | inactive | inactive | inactive | inactive | – | inactive | inactive | inactive | inactive | inactive | inactive | inactive
